Data taken from PMC6925144, “A prospective compound screening contest identified broader inhibitors for Sirtuin 1” (Scientific Reports, 2019).
Whole data set: some 3,200 compounds, median “TSA(with NAD+) / Primary screening (TSA) / delta Tm (K)” near -0.04, cut for the highest 2% near 0.37. The list comes from a sample in which the highest values are over-represented; it also holds similar structures and randomly drawn compounds.

Each compound was assayed against NAD-dependent deacetylase Sirtuin 1 (human, UniProt Q96EB6) (assay: primary screen, delta tm). Details: 10 µM.
Design: single well (n = 1, as 'the same TSA')
Method: A total of 3,192 compounds extracted from the proposed lists were first screened by thermal shift assay (TSA), which determined a melting temperature shift (ΔTm) of Sirtuin 1 upon the addition of a test compound at a concentration of 10 µM (n = 1) with primary hit criteria of ΔTm > 0.45 K or ΔTm < −1.5 K. Primary hits (48 compounds) were retested in the same assay at three concentrations (5, 10, 20 µM, n = 4) for hit confirmation and for dose-dependency check. Secondary hits (41 compounds) were checked their selectivity for Sirtuin 1 based on counterscreening on unrelated protein targets (bovine carbonic anhydrase (CA) and recombinant SH2 domain of hABL1 kinase (ABL1)) at three different concentrations (5, 10, 20 µM, n = 4), which yielded 38 hit compounds, hereafter referred to as TSA hits. The TSA screening above was conducted in the absence of NAD+. As noted, the structure of Sirtuin 1 is different in the presence of NAD+ and substrate. The chemical profile of TSA hits found from the different conditions could be different. […] As a result, 39 TSA hits were found.

NAD-dependent deacetylase Sirtuin 1, sequence (Q96EB6 2-747 limits assumed): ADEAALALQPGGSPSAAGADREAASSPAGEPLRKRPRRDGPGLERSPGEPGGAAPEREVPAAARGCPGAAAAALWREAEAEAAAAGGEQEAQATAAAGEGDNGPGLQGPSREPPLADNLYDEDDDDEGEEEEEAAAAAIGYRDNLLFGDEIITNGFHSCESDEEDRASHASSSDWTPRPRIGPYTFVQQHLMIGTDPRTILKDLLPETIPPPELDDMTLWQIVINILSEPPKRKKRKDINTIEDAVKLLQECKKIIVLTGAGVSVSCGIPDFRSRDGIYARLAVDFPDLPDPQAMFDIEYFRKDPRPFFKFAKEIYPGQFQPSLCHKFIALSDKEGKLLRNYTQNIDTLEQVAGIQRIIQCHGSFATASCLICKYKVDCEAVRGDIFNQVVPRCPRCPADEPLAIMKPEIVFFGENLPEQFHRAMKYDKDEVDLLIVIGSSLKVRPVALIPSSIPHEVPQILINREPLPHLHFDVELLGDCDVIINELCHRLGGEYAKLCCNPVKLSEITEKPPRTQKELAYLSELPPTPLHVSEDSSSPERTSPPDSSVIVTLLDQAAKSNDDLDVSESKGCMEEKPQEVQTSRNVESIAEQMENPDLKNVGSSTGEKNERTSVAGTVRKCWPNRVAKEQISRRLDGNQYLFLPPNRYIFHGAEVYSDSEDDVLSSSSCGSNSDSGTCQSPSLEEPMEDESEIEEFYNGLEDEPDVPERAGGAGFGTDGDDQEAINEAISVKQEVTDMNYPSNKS

SMILES | TSA(with NAD+) / Primary screening (TSA) / delta Tm (K)
O=C(Nc1cnc2ccccc2c1)C(=O)N1CCC(Oc2ccccc2)CC1 | 0.06
CCn1cc(C2CCN(C(=O)Cc3cnc4ccccc4c3)CC2)cn1 | 0.68
CN(c1ccccc1)S(=O)(=O)c1cccc(C(=O)NCCc2c[nH]c3ccccc23)c1 | 0.17
Cc1ccccc1-c1nnn(Cc2cc(=O)oc3c(C)c(C)ccc23)n1 | -0.18
Cc1cccc(-n2ccnc2SCC(=O)Nc2ccc(S(=O)(=O)Nc3nccs3)cc2)c1C | 0.13
NC1=Nc2nc3ccccc3n2C(c2ccc(-c3ccc(C(=O)O)cc3)o2)N1 (stereo not shown) | 1.27
CC1CCC(C(N)=O)CN1c1ncnc2ccsc12 (stereo not shown) | 0.05
COc1ccc2cc(/C=C/C(=O)Nc3ccc(C(N)=O)cc3)ccc2c1 | 0.76
Cc1ccc(C(=O)Nc2ccc(NC(=O)NCC3CCCO3)cc2)cn1 (stereo not shown) | 0.55
Cc1nc(-c2ccccn2)[nH]c(=O)c1CC(=O)NCCc1cccc2cccnc12 | 0.28
Cc1ccc(-c2nnc(SCC(=O)NC(=O)NC(C)C)n2N)cc1 | -0.04
COc1ccc(C(=O)OC(C)C(=O)Nc2ccc(C(N)=O)cc2)c(OC)c1 (stereo not shown) | -0.01
Cc1ccc(OCc2nc3ccccc3n2Cc2ccccc2)cc1 | -0.21
NC(=O)C1CCN(c2ncnc3sc4c(c23)CCCC4)CC1 | 0.32
CC(=O)N1N=C(c2ccccc2)CC1c1ccc(Br)cc1 (stereo not shown) | -0.08
CN1CCC(Sc2ccc3ccccc3c2)C1=O (stereo not shown) | -0.19
Nc1nc(COC(=O)c2cccc(NC(=O)c3cccs3)c2)nc(Nc2ccccc2)n1 | 0.42
O=C(CC12CC3CC(CC(C3)C1)C2)NCC(=O)Nc1ccc(Sc2nc3ccccc3[nH]2)cc1 | 0.23
CSc1cccc(NC(=O)c2cccc(S(=O)(=O)N(C)c3ccc(C)cc3)c2)c1 | 0.19
O=C(CN1CCN(Cc2cscn2)CC1)NC(c1ccccc1)C1CC1 (stereo not shown) | 0.03
COC(=O)c1ccc(C2NC(=O)NC3=C2C(=O)N(CC(C)O)C3)cc1 (stereo not shown) | -0.05
Cc1ccc([N+](=O)[O-])cc1S(=O)(=O)Nc1ccc(C(=O)OC(C)C(=O)NC23CC4CC(CC(C4)C2)C3)cc1 (stereo not shown) | 0.76

SMILES | TSA(with NAD+) / Primary screening (TSA) / delta Tm (K)
COc1cccc(C(C)NCc2ccc3[nH]c(=O)[nH]c3c2)c1 (stereo not shown) | -0.08
COc1ccc(NC(=O)c2ccc(NC(=O)COC(=O)C34CC5CC(CC(Br)(C5)C3)C4)cc2)cc1 | 0.73
CN(c1ccccc1)S(=O)(=O)c1cccc(NCC(=O)Nc2ccc(Br)cc2)c1 | -0.01
CN(c1ccccc1)S(=O)(=O)c1cccc(NC(=O)c2cc(Cl)nc3ccccc23)c1 | 0.16
COc1ccc2nc(C)c(C(=O)NC34CC5CC(CC(C5)C3)C4)cc2c1 | -0.28
O=C(O)c1ccc2[nH]c(S)nc2c1 | -0.13
Cc1cccc(NS(=O)(=O)c2cccc(C(=O)OCC(=O)NC(=O)NC34CC5CC(CC(C5)C3)C4)c2)c1 | 0.46
CC1(c2cccc(NC(=O)c3ccc4c(c3)CCC4)c2)NC(=O)NC1=O (stereo not shown) | -0.13
Cn1cc(C(=O)O)c(-c2cccnc2)n1 | 0.06
COc1cc(OC)c(OC)cc1C=C1C(=O)NC(=S)NC1=O | -0.16
CC(=O)c1ccc(NC(=O)C(C)OC(=O)c2cccc(S(=O)(=O)NC(C)C34CC5CC(CC(C5)C3)C4)c2)cc1 (stereo not shown) | 0.19
N#C/C(=C\c1[nH]c2ccccc2c1Cl)C(N)=O | -0.09
Cc1ccc(S(=O)(=O)N2CCCCC2)cc1NC(=O)COC(=O)c1ccccc1SCC(=O)N1CCCC1 | -0.01
COc1cc(/C=N/NC(=O)c2cc3c(s2)CCCC3)ccc1OCC(=O)Nc1ccc(C)cc1 | 0.52
COc1ccc(N(C)S(=O)(=O)c2cccc(C(=O)Nc3ccc(-n4cnnn4)cc3)c2)cc1 | 0.76
O=C(Cc1c[nH]c2ccccc12)N1CCc2[nH]c3ccccc3c2C1 | 0.37
COc1ccc(N(C)S(=O)(=O)c2cccc(C(=O)Nc3ccc(Cl)cc3)c2)cc1 | 0.86
COC1CCCC1NC(=O)Cc1sc(S)nc1C (stereo not shown) | -0.26
CN(c1ccccc1)S(=O)(=O)c1cccc(NC(=O)CCCc2c[nH]c3ccccc23)c1 | 0.39
COc1ccc(N(C)S(=O)(=O)c2cccc(C(=O)Nc3ncc(C(N)=O)s3)c2)cc1 | -0.03
CNC(=O)CCNc1ccc2nnc(C(F)(F)F)n2n1 | 0.08
NC(=O)C1CCCN(c2ncnc3sc4c(c23)CCCC4)C1 (stereo not shown) | -0.15

SMILES | TSA(with NAD+) / Primary screening (TSA) / delta Tm (K)
Cc1nc(N2CCC(C(N)=O)CC2)c2c3c(sc2n1)CCC3 | 0.01
COc1ccc(CCn2c(C)cc(C(=O)COC(=O)C34CC5CC(CC(O)(C5)C3)C4)c2C)cc1 | -0.19
NC(=O)c1csc(C(=O)NCCc2cc(F)cc3c2OCOC3)c1 | -0.03
CC1COCCN1c1ncnc2ccsc12 (stereo not shown) | 0.03
CCc1cc2c(N3CCN(Cc4ccc5c(c4)OCO5)CC3)nc(C)nc2s1 | -0.04
O=C(COC(=O)c1ccc2c(c1)S(=O)(=O)c1ccccc1C2=O)Nc1ncc(Cl)cc1Cl | 0.15
O=C(CN1CCCC2(CC=CCC2)C1)N1CCc2[nH]c3ccccc3c2C1 (stereo not shown) | 0.06
CC(N)C(N)=O (stereo not shown) | -0.19
COc1ccc(-c2cc(NC(=O)Cc3n[nH]c(=O)c4ccccc34)ccc2OC(F)F)cc1 | 0.07
O=C(Nc1cccc(S(=O)(=O)N2CCOCC2)c1)c1cn(-c2ccccc2)nc1-c1ccc(Cl)cc1 | 0.63
CN(Cc1nc(-c2cccnc2)no1)Cc1c[nH]nc1-c1cccnc1 | -0.01
O=C1NC(=S)NC(=O)C1=Cc1ccc(-c2ccc(SC(F)F)cc2)o1 | -0.43
COc1cc(C(C)=O)ccc1COc1ccc(C(=O)OC(C)C(=O)NC23CC4CC(CC(C4)C2)C3)cc1OC (stereo not shown) | 0.09
NC1=C(c2nc3ccccc3[nH]2)C(=O)CN1c1ccc(CC(=O)O)cc1 | -0.03
CN(C)c1ccc(S(N)(=O)=O)cc1N | -0.04
O=C(CCc1c[nH]c2ccccc12)Nc1ccc2nc[nH]c(=O)c2c1 | 0.27
CN(c1cccc(Cl)c1)S(=O)(=O)c1cccc(C(=O)Nc2cccc(C#N)c2)c1 | 0.45
CCC(=O)c1ccc(OCC(=O)NNC(=O)c2cc(C)oc2C)cc1 | -0.03
O=C1NC(=S)NC(=O)C1=Cc1cn(-c2ccccc2)nc1-c1cc2ccccc2o1 | 0.56
CCSC1CCC(NC(=O)Cc2cnc3ccccc3c2)C1 (stereo not shown) | -0.11
COc1ccc(C(=O)NC2CCCC2(C)CO)cc1-c1ccccn1 (stereo not shown) | -0.23
CN(CCC#N)C(=O)C(C)(C)c1ccccc1 | -0.08

SMILES | TSA(with NAD+) / Primary screening (TSA) / delta Tm (K)
Cc1ccccc1CNC(=O)CSc1nc2ccsc2c(=O)n1C | -0.22
CCCN1CCN(CCCOc2ccccc2)CC1 | -0.12
O=C1NC(=S)NC(=O)C1=Cc1cc2ccccc2[nH]c1=O | -0.09
CC(C)Cn1c(SCC(=O)Nc2sc3c(c2C(N)=O)CCC3)nnc1N1CCOCC1 | -0.18
Cc1noc(C(C)N2CCN(Cc3cccc(C(N)=O)c3)CC2)n1 (stereo not shown) | -0.03
COC(=O)c1cc(-c2csc(NC(=O)c3cccc(NC(=O)c4cnoc4C)c3)n2)c[nH]1 | 0.67
Nc1nc(-c2c(-c3ccccc3)[nH]c3ccccc23)cs1 | 0.16
O=C(COC(=O)C1=COCCO1)Nc1cccc2ccccc12 | 0.09
CC(NC(=O)COC(=O)c1cccc(S(=O)(=O)NCc2ccccc2)c1)C12CC3CC(CC(C3)C1)C2 (stereo not shown) | 0.05
Cc1cc(NN)n2nc(C(F)(F)F)c(-c3ccc(Cl)cc3)c2n1 | 0.37
COc1ccccc1NC(=O)COc1ccc(C(=O)OCC(=O)NC23CC4CC(CC(C4)C2)C3)cc1OC | 0.13
COC(=O)c1cc(NC(=O)CN2C(=O)NC(C)(c3ccc4ccccc4c3)C2=O)cc(C(=O)OC)c1 (stereo not shown) | 0.19
Cc1ccc(N(C)S(=O)(=O)c2cccc(C(=O)Nc3ccc(C(N)=O)cc3)c2)cc1 | 0.46
O=C(CCCc1nc2ccccc2c(=O)[nH]1)N1CC2CC3CC(C2)CC1C3 | -0.01
NC(=O)C1CCN(c2ncnc3sc4c(c23)CCC4)CC1 | -0.04
CN(c1ccccc1)S(=O)(=O)c1cccc(C(=O)Nc2ccccc2-c2ccccc2)c1 | -0.02
CC(C)c1ccc(C(NC(=O)c2cccc(C(N)=O)c2)c2cccs2)cc1 (stereo not shown) | -0.05
c1ccc(-c2[nH]c3ccccc3c2-c2ccccc2)cc1 | 0.39
COc1ccc(NC(=O)c2ccccc2NC(=O)COC(=O)C23CC4CC(CC(O)(C4)C2)C3)cc1 | -0.04
